# From ChEMBL document CHEMBL3988442, “University of Dundee, Small-Polar-MMV Screening Library” (2021)
# For some of these results: Entries with a potency or affinity are not part of this list.
# How the values were obtained:
# Parameters in all cases: scale not given: direction of the effect not stated beside the values
# [1] = target: Protein translocase subunit SecA (Escherichia coli (strain K12)) (UniProt P10408); experiment: Assay to Identify E. coli SecA ATPase Inhibitors; type: functional; settings: 30 µM
# Protein translocase subunit SecA (Escherichia coli (strain K12)), sequence (P10408 whole entry): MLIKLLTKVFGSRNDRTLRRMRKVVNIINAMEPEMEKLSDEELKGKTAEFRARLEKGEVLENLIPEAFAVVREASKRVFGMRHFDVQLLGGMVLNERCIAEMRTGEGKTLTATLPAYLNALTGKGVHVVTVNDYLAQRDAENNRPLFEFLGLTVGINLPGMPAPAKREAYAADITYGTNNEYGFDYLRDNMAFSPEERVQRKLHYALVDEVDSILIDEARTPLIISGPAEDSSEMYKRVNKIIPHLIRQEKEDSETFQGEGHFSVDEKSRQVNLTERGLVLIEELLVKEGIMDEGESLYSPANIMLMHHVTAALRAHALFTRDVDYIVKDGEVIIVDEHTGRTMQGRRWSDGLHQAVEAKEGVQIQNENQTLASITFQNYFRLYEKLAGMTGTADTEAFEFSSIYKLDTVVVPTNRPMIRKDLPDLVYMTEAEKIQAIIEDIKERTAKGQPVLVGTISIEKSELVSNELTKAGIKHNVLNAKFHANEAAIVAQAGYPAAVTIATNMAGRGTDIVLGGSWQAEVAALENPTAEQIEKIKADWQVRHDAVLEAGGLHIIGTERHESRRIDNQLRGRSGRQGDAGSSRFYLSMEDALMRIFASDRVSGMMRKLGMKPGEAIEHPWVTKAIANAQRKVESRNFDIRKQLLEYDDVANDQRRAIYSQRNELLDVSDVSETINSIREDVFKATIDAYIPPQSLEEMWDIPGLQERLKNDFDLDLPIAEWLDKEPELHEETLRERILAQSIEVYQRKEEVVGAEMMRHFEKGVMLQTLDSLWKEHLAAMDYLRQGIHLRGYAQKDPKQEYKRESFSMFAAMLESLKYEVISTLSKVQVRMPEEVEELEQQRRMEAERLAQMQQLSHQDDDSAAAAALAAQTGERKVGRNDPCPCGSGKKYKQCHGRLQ
# [2] = target: T1, Ubiquitin-activating enzyme e1, putative (Leishmania donovani (strain BPK282A1)) (UniProt E9BSI1); experiment: Leishmania donovani Ubiquitin Activating Enzyme (LdE1); type: functional; settings: 30 µM
# T1 sequence (whole entry): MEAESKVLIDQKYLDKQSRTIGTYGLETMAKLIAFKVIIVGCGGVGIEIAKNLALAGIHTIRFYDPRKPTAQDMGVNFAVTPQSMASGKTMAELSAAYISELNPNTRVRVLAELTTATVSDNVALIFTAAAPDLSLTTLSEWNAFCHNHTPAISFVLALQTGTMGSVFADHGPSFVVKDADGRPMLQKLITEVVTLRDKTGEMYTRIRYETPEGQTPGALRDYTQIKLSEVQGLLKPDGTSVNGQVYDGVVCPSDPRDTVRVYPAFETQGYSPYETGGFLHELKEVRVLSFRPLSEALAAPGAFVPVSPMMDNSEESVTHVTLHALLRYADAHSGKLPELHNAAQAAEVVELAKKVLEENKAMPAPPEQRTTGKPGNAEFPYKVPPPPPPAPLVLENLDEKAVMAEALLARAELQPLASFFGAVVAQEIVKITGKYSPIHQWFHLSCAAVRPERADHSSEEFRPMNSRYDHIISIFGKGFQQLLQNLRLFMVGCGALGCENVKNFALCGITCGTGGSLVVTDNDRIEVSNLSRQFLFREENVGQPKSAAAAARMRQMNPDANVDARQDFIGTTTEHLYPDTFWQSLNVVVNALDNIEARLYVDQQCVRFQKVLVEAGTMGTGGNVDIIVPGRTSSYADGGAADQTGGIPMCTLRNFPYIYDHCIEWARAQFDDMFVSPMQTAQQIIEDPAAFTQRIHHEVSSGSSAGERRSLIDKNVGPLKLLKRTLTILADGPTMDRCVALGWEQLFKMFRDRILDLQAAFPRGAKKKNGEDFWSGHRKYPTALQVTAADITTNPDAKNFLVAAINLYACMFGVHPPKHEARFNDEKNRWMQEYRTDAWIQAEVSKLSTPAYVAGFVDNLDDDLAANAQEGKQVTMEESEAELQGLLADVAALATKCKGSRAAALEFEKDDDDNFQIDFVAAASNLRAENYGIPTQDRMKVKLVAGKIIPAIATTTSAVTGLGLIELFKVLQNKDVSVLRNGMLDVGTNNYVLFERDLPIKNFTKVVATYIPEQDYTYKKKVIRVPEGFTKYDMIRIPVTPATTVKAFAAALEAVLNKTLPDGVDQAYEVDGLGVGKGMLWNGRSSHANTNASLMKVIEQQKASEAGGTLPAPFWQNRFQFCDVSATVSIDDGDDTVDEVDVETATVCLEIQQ
# [3] = target: AMP-activated protein kinase, AMPK (Homo sapiens) (UniProt P54646+O43741+P54619+Q9UGJ0+Q9Y478+Q13131+Q9UGI9); experiment: AMP-dependent Kinase enzyme assay. An in vitro enzyme assay that detects ADP turnover that is directly proportional to AMPK activity. This uses naive AMPK that is activated during the assay with MK-8722; type: functional; settings: 30 µM
# [4] = target: Sialic acid-binding Ig-like lectin 9 (Homo sapiens) (UniProt Q9Y336); experiment: Hs-Siglec9 ALPHAscreen SOP 20170721; settings: 10 µM
# Sialic acid-binding Ig-like lectin 9 (Homo sapiens), sequence (Q9Y336 whole entry): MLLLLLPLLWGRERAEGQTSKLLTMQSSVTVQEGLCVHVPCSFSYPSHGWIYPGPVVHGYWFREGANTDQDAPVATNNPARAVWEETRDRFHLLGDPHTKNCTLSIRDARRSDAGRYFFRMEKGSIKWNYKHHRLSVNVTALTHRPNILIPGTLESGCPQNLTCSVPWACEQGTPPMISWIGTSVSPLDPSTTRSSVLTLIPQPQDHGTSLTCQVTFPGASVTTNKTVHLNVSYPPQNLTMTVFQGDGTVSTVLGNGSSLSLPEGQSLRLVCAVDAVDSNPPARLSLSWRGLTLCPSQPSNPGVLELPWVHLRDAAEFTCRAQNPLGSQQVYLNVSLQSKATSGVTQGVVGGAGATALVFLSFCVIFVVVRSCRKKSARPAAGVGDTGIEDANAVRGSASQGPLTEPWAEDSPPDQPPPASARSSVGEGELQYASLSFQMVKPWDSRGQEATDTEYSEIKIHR
# [5] = system: Trypanosoma cruzi; experiment: Trypanosoma cruzi phosphomannomutase and mannose-1-phosphate guanylyltransferase assay; type: functional; settings: 10 µM
# [6] = target: T2, Arginase-2, mitochondrial (Homo sapiens) (UniProt P78540); experiment: in vitro enzyme assay to detect the production of urea directly proportional to the activity of Arginase II; type: functional; settings: 33.3 µM; also: in the data most compounds retested in dose-response had high values
# T2 sequence (whole entry): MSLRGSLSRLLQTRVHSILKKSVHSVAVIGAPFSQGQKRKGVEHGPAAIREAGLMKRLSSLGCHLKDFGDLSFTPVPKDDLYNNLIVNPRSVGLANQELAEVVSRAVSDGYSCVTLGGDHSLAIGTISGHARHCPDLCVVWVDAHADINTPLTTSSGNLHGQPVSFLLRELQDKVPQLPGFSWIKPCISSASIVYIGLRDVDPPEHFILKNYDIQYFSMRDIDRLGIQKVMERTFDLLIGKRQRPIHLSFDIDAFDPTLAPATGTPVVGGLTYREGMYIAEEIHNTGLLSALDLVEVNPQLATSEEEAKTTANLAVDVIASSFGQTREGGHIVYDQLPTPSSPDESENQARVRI
# [7] = target: T3, Proteasome subunit beta (Trypanosoma cruzi) (UniProt O96673); experiment: Trypanosoma cruzi proteasome chymotrypsin-like activity (TcProtChymo) assay.; also: in the data most compounds retested in dose-response had high values; type: functional; settings: 9.37 µM
# T3 sequence (whole entry): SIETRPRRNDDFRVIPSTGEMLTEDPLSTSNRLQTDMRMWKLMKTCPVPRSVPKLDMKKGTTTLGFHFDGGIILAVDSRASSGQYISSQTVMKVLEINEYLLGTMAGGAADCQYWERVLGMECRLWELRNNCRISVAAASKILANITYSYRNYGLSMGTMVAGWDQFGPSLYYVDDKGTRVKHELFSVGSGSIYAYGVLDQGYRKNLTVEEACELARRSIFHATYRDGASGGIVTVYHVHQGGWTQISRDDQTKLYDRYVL
# [8] = species on record: Homo sapiens; experiment: To identify inhibition of the IFN signalling (Jak-Stat) pathway via expression of an eGFP reporter gene under the control of an IFN-stimulated response element (ISRE) containing MxA promoter.; type: functional; settings: 30 µM
# [9] = target: T4, Tyrosyl-tRNA synthetase, putative (Trypanosoma cruzi (strain CL Brener)) (UniProt Q4DSP6); experiment: Trypanosoma cruzi tyrosyl tRNA synthetase (TcYRS) _High Tyrosine SOP; type: functional; settings: 30 µM; also: in the data most compounds retested in dose-response had high values
# T4 sequence (whole entry): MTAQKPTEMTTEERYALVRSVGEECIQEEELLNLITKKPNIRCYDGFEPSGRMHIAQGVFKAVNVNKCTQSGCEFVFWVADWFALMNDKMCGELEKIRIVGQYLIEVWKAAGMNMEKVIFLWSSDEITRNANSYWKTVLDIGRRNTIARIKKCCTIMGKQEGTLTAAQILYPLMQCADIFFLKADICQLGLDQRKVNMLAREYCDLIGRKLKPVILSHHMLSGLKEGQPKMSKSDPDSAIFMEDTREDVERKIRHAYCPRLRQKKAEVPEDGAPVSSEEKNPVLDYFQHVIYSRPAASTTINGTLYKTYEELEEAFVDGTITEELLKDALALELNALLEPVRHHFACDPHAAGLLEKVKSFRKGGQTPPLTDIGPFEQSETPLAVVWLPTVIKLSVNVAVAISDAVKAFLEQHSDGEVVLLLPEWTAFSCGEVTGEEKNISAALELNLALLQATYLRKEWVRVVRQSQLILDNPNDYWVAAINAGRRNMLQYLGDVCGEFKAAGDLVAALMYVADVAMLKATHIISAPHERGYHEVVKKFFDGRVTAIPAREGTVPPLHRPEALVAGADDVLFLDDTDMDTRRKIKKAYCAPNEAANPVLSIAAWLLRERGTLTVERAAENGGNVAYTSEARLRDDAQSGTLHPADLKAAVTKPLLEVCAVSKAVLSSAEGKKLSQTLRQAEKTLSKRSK
# [10] = target: T4, Tyrosyl-tRNA synthetase, putative (Trypanosoma cruzi (strain CL Brener)); experiment: Trypanosoma cruzi tyrosyl tRNA synthetase (TcYRS) SOP; type: functional; settings: 30 µM
# [11] = target: Chromo domain-containing protein 1 (Saccharomyces cerevisiae (strain ATCC 204508 / S288c) (Baker's yeast)) (UniProt P32657); experiment: ScCHD-1 Enzyme Inhibition Assay; type: functional; settings: 30 µM; also: in the data most compounds retested in dose-response had high values
# Chromo domain-containing protein 1 (Saccharomyces cerevisiae (strain ATCC 204508 / S288c) (Baker's yeast)), sequence (P32657 whole entry, the tested form may be a part): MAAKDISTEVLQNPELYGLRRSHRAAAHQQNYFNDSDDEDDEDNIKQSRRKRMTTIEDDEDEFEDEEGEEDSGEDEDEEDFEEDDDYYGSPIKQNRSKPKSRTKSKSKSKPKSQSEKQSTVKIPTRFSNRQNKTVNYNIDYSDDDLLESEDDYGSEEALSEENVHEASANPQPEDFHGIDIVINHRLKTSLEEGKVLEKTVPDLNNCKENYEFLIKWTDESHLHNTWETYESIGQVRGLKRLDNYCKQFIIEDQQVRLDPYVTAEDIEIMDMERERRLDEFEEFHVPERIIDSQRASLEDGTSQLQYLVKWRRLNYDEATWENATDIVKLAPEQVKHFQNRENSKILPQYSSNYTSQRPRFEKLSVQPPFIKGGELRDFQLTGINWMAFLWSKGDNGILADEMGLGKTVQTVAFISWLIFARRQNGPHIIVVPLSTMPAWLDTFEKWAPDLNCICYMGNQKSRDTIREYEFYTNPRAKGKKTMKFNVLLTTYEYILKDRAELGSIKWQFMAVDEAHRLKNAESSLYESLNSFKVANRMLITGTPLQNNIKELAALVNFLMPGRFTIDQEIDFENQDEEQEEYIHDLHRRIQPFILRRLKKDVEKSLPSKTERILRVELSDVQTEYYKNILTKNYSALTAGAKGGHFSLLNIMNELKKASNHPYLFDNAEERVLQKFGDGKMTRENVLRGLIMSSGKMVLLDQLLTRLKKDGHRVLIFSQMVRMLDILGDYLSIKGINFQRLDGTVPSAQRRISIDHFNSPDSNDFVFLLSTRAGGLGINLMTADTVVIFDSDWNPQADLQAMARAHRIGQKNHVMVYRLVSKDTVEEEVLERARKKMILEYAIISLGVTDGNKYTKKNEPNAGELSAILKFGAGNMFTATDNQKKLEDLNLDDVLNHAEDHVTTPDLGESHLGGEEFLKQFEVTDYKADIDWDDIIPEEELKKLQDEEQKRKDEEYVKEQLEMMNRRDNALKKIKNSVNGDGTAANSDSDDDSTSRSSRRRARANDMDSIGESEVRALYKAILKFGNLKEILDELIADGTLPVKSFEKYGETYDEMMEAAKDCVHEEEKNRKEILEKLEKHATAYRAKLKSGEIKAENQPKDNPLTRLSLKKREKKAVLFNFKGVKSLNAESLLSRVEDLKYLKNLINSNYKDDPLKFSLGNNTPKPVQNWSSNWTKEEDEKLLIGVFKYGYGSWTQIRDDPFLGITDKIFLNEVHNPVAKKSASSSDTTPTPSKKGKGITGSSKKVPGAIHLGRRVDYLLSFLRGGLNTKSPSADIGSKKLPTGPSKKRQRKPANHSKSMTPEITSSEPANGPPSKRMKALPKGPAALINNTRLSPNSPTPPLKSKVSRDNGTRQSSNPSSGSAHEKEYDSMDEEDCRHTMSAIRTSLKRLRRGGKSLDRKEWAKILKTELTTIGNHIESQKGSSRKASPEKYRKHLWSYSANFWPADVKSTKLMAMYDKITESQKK
SMILES,Percent Effect [1] [%],Percent Effect [2] [%],Percent Effect [3] [%],Percent Effect [4] [%],Percent Effect [5] [%],Percent Effect [6] [%],Percent Effect [7] [%],Percent Effect [8] [%],Percent Effect [9] [%],Percent Effect [10] [%],Percent Effect [11] [%]
COc1ccccc1C(O)CNC(=O)NCc1cccnc1OC (stereo not drawn),-5.38,12.7,3.02,-9.15,-7.84,-0.38,6.63,30.3,1.48,13.9,-5.07
COc1cccc(CNC(=O)N2CCN(Cc3cc(C)on3)CC2)c1,-1.41,15.2,-1.11,-7.32,-6.33,0.38,1.39,25.8,5.42,11.4,-5.16
COCC1CN(C(=O)COc2ccccc2)Cc2cn(C)nc21 (stereo not drawn),1.54,-2.6,1.75,4.23,-2.27,-8.39,1.39,9.62,-5.29,-1.28,-6.88
Cc1n[nH]c(C2CN(C(=O)Cn3ccccc3=O)CCO2)n1 (stereo not drawn),-8.02,1.27,4.25,2.29,-1.13,2.37,6.35,1.57,0,2.53,-9.48
COCC1CC2(CCN(Cc3cnn(C)c3)CC2)CN1c1ncccn1 (stereo not drawn),-2.97,13,0.218,12.7,7.38,-5.52,11.7,-19,7.53,18.5,-2.6
O=C(NCCC1CCCO1)c1ccccc1N1CCOCC1 (stereo not drawn),-4.55,2.74,-1.11,12.4,4.56,-5.99,10.7,8.12,10.4,18.5,-2.02
COc1ccc2c(O)c(NC(=O)NCC3CC3)cnc2c1,1.05,14.9,9.57,-7.59,-1.38,-4.87,14.7,7.86,2.15,9.09,-11.6
c1cnc(-c2nc(CN3CCOC(Cn4cncn4)C3)cs2)nc1 (stereo not drawn),-3.88,29.7,-7.99,-4.32,-0.66,-12.8,9.91,18.1,1.48,13.6,-6.92
